# Screening data deposited in PubChem by National Center for Advancing Translational Sciences (NCATS).
# DT40 TDP1 no CPT: qHTS for Inhibitors of human tyrosyl-DNA phosphodiesterase 1 (TDP1): qHTS in cells in absence of CPT; actives 15% (n = 420,000); DT40 Tdp1-/- hTDP1 cells, no CPT, ATP luminescence, 48 h; Potency, µM (series often up to 46.2 µM), for the others: at the highest dose activity change, negative = growth inhibition, actives largely listed as inhibitors; also: potency is read from the fitted curve at half-maximal effect; nearly all actives have a fitted effect of over 55% in size
#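 Seeded 400 DT40-hTDP1 cells/well (vehicle DMSO, no 20 nM CPT); pinned compounds; ≥48 hr at 37 °C; CellTiter-Glo luminescence as viability measure.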
# HT1080 IDH1KD tx: qHTS for induction of synthetic lethality in tumor cells producing 2HG: qHTS for the HT-1080-IDH1KD cell line | HT-1080 IDH1 knockdown viability, ATP luminescence, 48 h | Potency, µM (titrated, usually from 46.1 µM), for inactives: top-dose activity, negative = toxicity, most hits filed as cytotoxic | actives 2% (n = 360,000) | AID 686971, 2013;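 also: potency is read from the fitted curve at half-maximal effect; 0% = DMSO wells and -100% = cell-free medium wells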
#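 CellTiter-Glo luminescence after 48 h compound exposure at 37 degrees C of IDH1-knockdown HT-1080 cells in 5% FBS RPMI. %Activity scaled between DMSO wells and cell-free media wells, with curves fitted and assigned curve classes.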
# HT1080-NT tox: qHTS for induction of synthetic lethality in tumor cells producing 2HG: qHTS for the HT-1080-NT fibrosarcoma cell line; HT-1080-NT fibrosarcoma viability, CellTiter-Glo ATP luminescence, 48 h; Potency, µM (doses to about 46.1 µM), without a hit: at the highest dose activity, negative = less viability, usual class: cytotoxic; actives 1.6% (n = 360,000); AID 686970, 2013;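 also: NT is the 2HG producing partner of a matched IDH1 knockdown line; potency is read from the fitted curve at half-maximal effect; 0% = DMSO-treated cells and -100% = media-only wells without cells; nearly all actives have a fitted effect of over 55% in size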
#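 Toxicity toward the 2HG-producing NT line was scored as %Activity, normalised to DMSO and no-cell wells, from CellTiter-Glo luminescence after 48 hours' treatment.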
# IL-1B inflam inh: qHTS for Inhibitors of Inflammasome Signaling: IL-1-beta AlphaLISA Primary Screen; THP-1 LPS/ATP IL-1B secretion, AlphaLISA, 16 h; active compounds read low; activity change, % at 57.5 µM; actives 4.7% (n = 360,000); in the data active = activity change below about -50%; inconclusive = mostly about -30% to -49%
#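 THP-1 cells pretreated 1 hr with compounds (up to 57.5 uM final), then stimulated with LPS (250 ng/mL final) plus ATP (1.25 mM final); secreted IL-1B measured by AlphaLISA after 16 hr, decreased signal indicating inhibition.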
# TDP1 cell CPT: qHTS for Inhibitors of human tyrosyl-DNA phosphodiesterase 1 (TDP1): qHTS in cells in presence of CPT | chicken DT40 Tdp1-/-;hTDP1 cells + 20 nM CPT, ATP luminescence, 48 h | AID 686979, 2013 | Potency, µM (series often up to 46.2 µM), without a hit: at the top dose activity change, negative = growth inhibition, actives largely listed as inhibitors | actives 12% (n = 420,000); also: potency is read from the fitted curve at half-maximal effect; nearly all actives have a fitted effect of over 55% in size
#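 Cell growth measured by CellTiter-Glo luminescence after a minimum 48 h, 37 C compound exposure with 20 nM CPT in Tdp1-knockout DT40 cells stably expressing hTDP1, seeded 400/well; qHTS titration format.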
# * hit, by the source's call; ? = inconclusive; . = no result given. Compounds with a hit are over-represented: about 19% of the library has one in this group of screens. Unless noted, calls follow the shape of the dose curve; as a rule, active = well fitted curve in the direction sought with a large enough effect; inconclusive = small, poorly fitted or top-dose-only effect, or another doubt; inactive = no such curve, though single readings can be large; an effect the other way counts as inactive or inconclusive. Unless noted, % is scaled to controls: 0 for no effect and ±100 for the full control effect.
SMILES,DT40 TDP1 no CPT,HT1080 IDH1KD tx,HT1080-NT tox,IL-1B inflam inh,TDP1 cell CPT
CCc1ccc(C(=O)CN2C(=O)NC3(CCOc4ccccc43)C2=O)s1 (centres undefined),?,-6%,-12%,-20,-27%
CC1=C(C)/C(=N/OC(=O)c2cccc([N+](=O)[O-])c2)C=CC1=O,21µM*,18µM*,?,-4,21µM*
CCOC(=O)c1cccc(N2C(N)=NC(N)=NC2(C)C)c1,4.1µM*,?,?,0,-23%
N#CC(c1ccc(Cl)cc1)c1ccc2c(C(F)(F)F)cc(C(F)(F)F)nc2n1 (centres undefined),0.58µM*,15µM*,10µM*,-105*,0.65µM*
O=C(NCc1ccco1)C1CCN(C(=O)N2CCOc3ccccc32)CC1,-14%,.,.,.,-1%
COc1cccc(Nc2ncnc3ccccc23)c1,?,30%,-6%,-3,?
COc1cc(OC)c2c(C)cc(=O)oc2c1C(CCN1CCOCC1)c1ccc(N(C)C)cc1 (centres undefined),16µM*,-25%,-7%,0,5.2µM*
CCOc1cc(CNc2ccc(O)cc2)cc(Cl)c1OCc1ccccc1,16µM*,.,.,.,21µM*
Fc1cccc(Cc2c(-c3ccccc3)nc3c4ccccc4ccn23)c1,16µM*,-28%,-7%,5,?
Nc1ccc(Cn2ccc3c4c(N)nc(N)nc4ccc32)cc1,0.13µM*,0.033µM*,0.52µM*,-99*,?
CC(C)C(NC(=O)CNC(=O)OC(C)(C)C)C(=O)NCc1ccc(Cl)cc1 (centres undefined),10%,6%,-9%,-11,14%
COc1cc(/C=N/n2cnnc2)ccc1Oc1nc(Cl)ncc1F,?,-1%,4%,-18,16µM*
N#Cc1ccccc1Sc1ccccc1C(=O)Nc1ccc2ccccc2c1,?,-18%,-13%,-22,-22%
Cc1ccc(-n2ncc3c(Nc4ccc(Oc5ccccc5)cc4)ncnc32)c(C)c1,23µM*,.,.,.,16µM*
Cc1c(C)n(CCc2ccccc2)c2ncnc(NCCCN(C)C)c12,?,?,?,-72*,?
Cc1ccc(/C=C2\CCC3=C2OC(N)=C(C#N)C3c2ccc(C)cc2)cc1 (centres undefined),6.5µM*,13%,-5%,-70*,4.6µM*
COc1ccccc1N1CCc2c(C)nc3c(OC)cccc3c21,4.1µM*,?,?,-72*,5.8µM*
Nc1ccc2[nH]ncc2c1,21µM*,0%,25%,9,18µM*
CSCCC(NC(=O)c1ccccc1Cl)C(=O)NCCc1ccccn1 (centres undefined),-3%,7%,5%,13,7%
CCN1C(=NCc2ccco2)N[C@@H](c2cccc(C(F)(F)F)c2)C(C(=O)OC)=C1C,?,-12%,-3%,0,16µM*
CC(C)CC1C(=O)N(Cc2cn(CCC3OCCCO3)nn2)CCS(=O)(=O)N1Cc1ccc(-c2cccc(CO)c2)cc1 (centres undefined),?,5%,8%,-20,-26%
COC(=O)[C@]1(Cc2ccccc2)N[C@H](CN(C)C(=O)C2CCCCC2)[C@@H]2C(=O)N(Cc3ccccc3)C(=O)[C@@H]21,16µM*,1%,1%,-6,21µM*
Cc1c(NC(=O)COC(=O)c2cccn2C)c(=O)n(-c2ccccc2)n1C,-8%,-1%,7%,6,-12%
CNC(=O)C12N=CNN=C1N(C)C(=O)N2C (centres undefined),8%,?,16%,6,11%
COc1ccc2[nH]c(C(=O)N3CCC(CO)(Cc4cccc(C(F)(F)F)c4)CC3)c(C)c2c1,21µM*,-1%,-10%,?,?
SMILES,DT40 TDP1 no CPT,HT1080 IDH1KD tx,HT1080-NT tox,IL-1B inflam inh,TDP1 cell CPT
O=C(c1ccco1)N1CCC2(CCN(Cc3ccccc3)CC2)CC1,-12%,.,.,.,22%
CCN(CC)C(c1ccc(C)cc1)c1nnnn1C1CCCCC1 (centres undefined),18µM*,0%,3%,-8,?
COc1ccc(NS(=O)(=O)c2cccc(C(=O)NCC(c3ccco3)N3CCCC3)c2)cc1 (centres undefined),-27%,-15%,-23%,17,-9%
CCOCC(=O)N1CCN(c2ccc(F)cc2)CC1,-8%,13%,19%,-8,2%
Clc1ccc(Nc2nc(-c3ccccc3)c3ccccc3n2)c(Cl)c1,-1%,.,.,.,-9%
Cc1cc(N2CCCCC2)nc2ccc(NC(=O)c3cccc(Cl)c3)cc12,21µM*,.,.,.,23µM*
O=C(Nc1ccc(N2CCN(c3ccc(C(F)(F)F)cn3)CC2)nc1)c1cccs1,1%,12%,19%,14,3%
CC(=O)c1c2c3c(c(Br)ccc3n(C)c1=O)C(=O)c1ccccc1-2,23µM*,15%,20%,-20,?
CC(C)N=C(NS(=O)(=O)c1ccccc1)C(Cl)(Cl)Cl,2.9µM*,7.3µM*,7.3µM*,-96*,2.9µM*
Cc1ccc(NC(=O)c2ccco2)c(NC(=O)c2ccccc2)c1,6%,-9%,2%,24,-3%
COc1cc(Oc2ccccc2)nc(N)n1,-13%,1%,-10%,0,2%
O=C(CC1Sc2ncnn2C1=O)Nc1ccccc1 (centres undefined),15µM*,-1%,14%,-6,7.3µM*
COCCn1nnnc1C(c1cc2c(C)cc(C)cc2[nH]c1=O)N1CCCCCC1 (centres undefined),18µM*,?,-22%,-19,23µM*
Cc1cc(O)c(C(=O)/C=C/c2ccccc2)c(=O)o1,?,-15%,-4%,-5,?
C[C@H]1CC[C@]2(O[C@@H](CCO)C[C@H](O)[C@H]2O)O1,0%,1%,0%,7,-42%
Cc1ccc(/C=N/n2cc(-c3ccccc3)[nH]c2=S)s1,5.2µM*,1%,-6%,11,8.2µM*
O=C(CC(C(=O)O)c1ccccc1)Nc1cccc2ccccc12 (centres undefined),1%,11%,13%,19,13%
CCC(=O)N1CCC1(C)C(=O)Nc1ccc2c(c1)CCN2C(C)=O (centres undefined),13%,10%,24%,-4,2%
Cc1nnc(N2CCCC(C(=O)NCc3cccc(F)c3)C2)c2nn(-c3ccccc3)c(C)c12 (centres undefined),13µM*,-15%,-4%,?,?
